Compound activity from PubChem BioAssay.
Rows were chosen to be rich in hits. Some 19% of all compounds tested hit in one or more screens of this group.
IL1B secr inh: inhibitors of inflammasome signaling (IL-1 beta secretion). THP-1 LPS/ATP IL-1B secretion, AlphaLISA, 16 h; stronger effect = lower value. activity change, % at 57.5 µM. 360,000 compounds, 4.7% hits. AID 743279; in the data active = activity change below about -50%; inconclusive = mostly about -30% to -49%
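Secreted IL-1B measured by AlphaLISA bead assay after 16 h compound exposure of THP-1 cells; compounds (final up to 57.5 uM) added 1 h before LPS (250 ng/mL) and ATP (1.25 mM) stimulation; lower signal means less secretion.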
HT1080NT lethal: kills 2HG-producing HT-1080-NT fibrosarcoma cells; HT-1080-NT fibrosarcoma viability, CellTiter-Glo ATP luminescence, 48 h; Potency, µM (titrated, usually from 46.1 µM), without a hit: at the top dose activity, negative = less viability, usual class: cytotoxic; 360,000 compounds, 1.6% hits; AID 686970;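 note: NT is the 2HG producing partner of a matched IDH1 knockdown line; potency is the fitted concentration of half-maximal effect; 0% = DMSO-treated cells and -100% = media-only wells without cells; nearly all actives have a fitted effect of over 55% in size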
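HT-1080-NT; 750 cells/well; 5% FBS RPMI; 48 h compound, 37 degrees C; CellTiter-Glo luminescence; curve fitting and curve-class assignment.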
ELG1 repair inh: blocks ELG1-dependent DNA repair in HEK293T cells; HEK293T ELG1-luciferase reporter, luminescence, 16 h; DNA damage induced by 5-fluorouridine; Potency, µM (highest dose often 46.1 µM), inactives show top-dose activity change, negative = inhibition, most hits filed as inhibitors; 330,000 compounds, 2.3% hits; AID 504467; note: potency is the fitted concentration of half-maximal effect; nearly all actives have a fitted effect of over 55% in size
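DMSO vehicle served as the neutral condition. Each well held 2,000 cells given 5-fluorouridine plus compound; after 16 hr at 37 °C/5% CO2, ONE-Glo was added and luciferase measured 30 min later.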
DT40 TDP1 no CPT: qHTS for Inhibitors of human tyrosyl-DNA phosphodiesterase 1 (TDP1): qHTS in cells in absence of CPT; DT40 Tdp1-/- hTDP1 cells, no CPT, ATP luminescence, 48 h; Potency, µM (series often up to 46.2 µM), for the others: at the highest dose activity change, negative = growth inhibition, hits mostly inhibitors; 420,000 compounds, 15% hits; note: potency is the fitted concentration of half-maximal effect; nearly all actives have a fitted effect of over 55% in size
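Growth kinetics read by CellTiter-Glo luminescence after ≥48 hr at 37 °C. Cells: DT40 Tdp1-/- stably carrying human TDP1, 400 per well, compound exposure in the absence of CPT (DMSO vehicle).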
DT40 TDP1 CPT: DT40-hTDP1 cell growth loss with CPT | chicken DT40 Tdp1-/-;hTDP1 cells + 20 nM CPT, ATP luminescence, 48 h | Potency, µM (titrated, usually from 46.2 µM), inactives show at the top dose activity change, negative = growth inhibition, usual class: inhibitors | 420,000 compounds, 12% hits | AID 686979; note: potency is the fitted concentration of half-maximal effect; nearly all actives have a fitted effect of over 55% in size
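Chicken DT40 Tdp1-/- cells stably complemented with human TDP1 were seeded at 400 cells/well in medium containing 20 nM camptothecin, exposed to pin-transferred compounds, and grown at 37 °C for at least 48 hr. Viability was read as ATP luminescence.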
HT1080 IDH1KD tx: kills HT-1080 cells with IDH1 knockdown; Potency, µM (titrated, usually from 46.1 µM), inactives show top-dose activity, negative = toxicity, usual class: cytotoxic; 360,000 compounds, 2% hits; HT-1080 IDH1 knockdown viability, ATP luminescence, 48 h; AID 686971;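 note: potency is the fitted concentration of half-maximal effect; 0% = DMSO wells and -100% = cell-free medium wells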
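Luminescent ATP read-out (CellTiter-Glo, 10 min at room temperature) after 48 h compound exposure at 37 °C gave viability of IDH1-knockdown HT-1080 cells. Activity was normalised to DMSO and cell-free wells, then fitted as concentration-response curves.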
* marks the source's active call; other numbers are inactive results; ? = inconclusive; . = no result shown; [ ] = dose if it differs, or a comment. Unless noted, calls come from the whole dose curve; as a rule, active = well fitted curve in the direction sought with a large enough effect; inconclusive = small, poorly fitted or top-dose-only effect, or another doubt; inactive = no such curve, though single readings can be large; an effect the other way counts as inactive or inconclusive. Unless noted, % is set by controls: 0 for no effect and ±100 for the full control effect.

SMILES | IL1B secr inh | HT1080NT lethal | ELG1 repair inh | DT40 TDP1 no CPT | DT40 TDP1 CPT | HT1080 IDH1KD tx
Cc1ccc(NC(=O)CCn2cccc2)cc1Cl | ? | 0.7% | ? | -8.4% | -6.7% | 7.1%
COCCN1CCc2nc(SCC(=O)Nc3ccc(Br)cc3)[nH]c(=O)c2C1 | . | . | . | 0.5% | -1.4% | .
O=C(NCC(=O)N1CCN(C/C=C/c2ccccc2)CC1)c1ccc(OC(F)F)cc1 | -24.1 | -14.0% | ? | 14.6µM* | ? | -7.4%
CCN(CC)c1ccc(C=NNc2ccc([N+](=O)[O-])cn2)cc1 | 7.1 | -24.9% | . | ? | 20.6µM* | -20.2%
O=C(c1ccncc1)N1CCC2(CCC(CNC(=O)C3(N4CCOCC4)CCCCC3)O2)CC1 (configuration not stated) | . | . | . | -4.8% | 5.3%[9.04 µM] | .
CCNC(=S)Nc1ccc(Cl)c(C(F)(F)F)c1 | 4.4 | -0.1% | -24.3% | 23.1µM* | -94.7% | -10.0%
NS(=O)(=O)c1cccc2c1c([N+](=O)[O-])cc1[nH]c(=O)c(=O)[nH]c12 | . | . | . | -5.1% | 5.9% | .
Cc1ccc(-n2nc3c(=O)n(CCCC(=O)NCC(C)c4ccccc4)nc(C)c3c2C)cc1 (configuration not stated) | -10.7 | -9.9% | -25.6% | 14.6µM* | ? | -7.5%
COc1cc(CNC(=O)c2cc(-c3cc(F)ccc3OCC3CCCO3)n[nH]2)cc(OC)c1 (configuration not stated) | -21.5 | 3.0% | . | 20.6µM* | ? | 0.0%
O=C(Nc1ccc(NC(=O)c2cc3ccccc3o2)cc1)c1ccc2c(c1)OCCO2 | 38.8 | 9.3% | ? | -27.0% | -8.1% | -5.7%
CCOC(=O)C(CC)n1nc(C)n2c(cc3sccc32)c1=O (configuration not stated) | 18.4 | 14.8% | -1.6% | 11.6µM* | 11.6µM* | -5.6%
Cc1cc(C)cc(NC(=O)c2c(C)oc3nc(C)nc(N4CCCC4)c23)c1 | . | . | . | -19.3% | ? | .
Cc1ccc(NC(=O)CSc2nnc(-c3ccoc3C)n2CCCN(C)C)cc1Cl | -60.8* | -15.9% | ? | -11.2% | -6.0% | -17.4%
CCc1ccc(NC(=O)CCS(=O)(=O)c2ccc(Cl)cc2)cc1 | 43.1 | 0.5% | -7.7% | ? | ? | 0.0%
Cc1ccc(-n2c(SCC(=O)N3CC(=O)Nc4ccccc43)nc3ccccc3c2=O)cc1 | -74.4* | -10.1% | 18.4µM* | ? | ? | -27.2%
Cc1ccccc1OCCOC(=O)c1ccc(S(=O)(=O)N2CCCC2)cc1 | -8.3 | 0.8% | -2.2% | 3.0% | -4.1% | -4.8%
Cc1c(CCOC(=O)C23CC4CC(CC(C4)C2)C3)sc[n+]1Cc1ccccc1 | -15.2 | 6.0% | -20.8% | 10.3µM* | ? | 3.0%
COc1ccc(OC)c(-c2cc(C(=O)Nc3cccc(Cl)c3C)no2)c1 | . | . | . | -28.4% | -16.5% | .
CC(NC(=O)Nc1ccc(Cl)cc1)c1ccccc1 (configuration not stated) | -3.7 | -0.4% | -14.4% | 25.9µM* | ? | -0.8%
Cc1ccc(N(Cc2ccccc2)C(=O)c2cccc(S(=O)(=O)N3CCOCC3)c2)cc1 | 2.4 | -3.0% | -10.9% | 20.6µM* | ? | -1.6%
O=C1CC(c2ccc3c(c2)OCO3)c2cc3c(cc2N1)OCCO3 (configuration not stated) | -22.8 | -16.1% | ? | ? | ? | -10.5%
